{
  "source": "PubChem BioAssay (NCATS)",
  "key": {"[1]": {"target": "Lysosomal acid glucosylceramidase (Homo sapiens) (UniProt P04062)", "sequence (P04062 whole entry, looked up)": "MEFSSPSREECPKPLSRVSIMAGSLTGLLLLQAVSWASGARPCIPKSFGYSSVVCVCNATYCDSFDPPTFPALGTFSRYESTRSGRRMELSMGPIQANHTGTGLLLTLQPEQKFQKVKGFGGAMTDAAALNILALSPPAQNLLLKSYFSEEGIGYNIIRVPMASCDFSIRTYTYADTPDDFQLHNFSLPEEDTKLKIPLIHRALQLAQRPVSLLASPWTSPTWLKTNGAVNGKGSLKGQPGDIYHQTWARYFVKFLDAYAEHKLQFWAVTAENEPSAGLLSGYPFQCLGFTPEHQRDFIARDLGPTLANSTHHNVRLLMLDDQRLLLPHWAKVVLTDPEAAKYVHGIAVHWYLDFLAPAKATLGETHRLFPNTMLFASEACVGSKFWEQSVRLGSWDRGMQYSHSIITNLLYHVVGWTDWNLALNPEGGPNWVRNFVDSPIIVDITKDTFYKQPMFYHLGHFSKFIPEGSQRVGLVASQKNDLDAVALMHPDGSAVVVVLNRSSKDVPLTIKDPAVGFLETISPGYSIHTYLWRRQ", "experiment": "Glucocerebrosidase-p2 (AID 348; in the data active = potency below about 10 µM; also: potency is read from the fitted curve at half-maximal effect)", "details": "purified GBA, blue fluorogenic substrate, 40 min", "in_short": "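Normal human glucocerebrosidase (0.2 nM) with blue fluorogenic substrate (80 uM final) in citrate/phosphate pH 5.9 with 10mM sodium taurocholate, 0.01% tween-20; 40 min RT, NaOH/glycine stop; fluorescence Ex 365/Em 440; AC50 from a titration from 0.6 nM upwards.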"}, "[2]": {"experiment": "AP1 Signaling Pathway (AID 357); also: % is scaled to controls: 0 for no effect and ±100 for the full control effect", "details": "ME-180 AP-1-bla reporter, EGF-induced, beta-lactamase ratio, 5 h; at 7.69 µM (top of the series) unless noted", "in_short": "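AP-1-bla ME-180 cells with beta-lactamase reporter under AP-1 response element, stimulated with EC50 EGF; compounds titrated, 5 hours at 37 degrees Celsius. CCF4 read at 460/530 nm ratio; positive and negative modulators judged by AC50.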"}, "[3]": {"experiment": "NFAT Signaling Pathway (AID 444);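 also: carbachol stimulus at about its EC50 of 1 µM final; % is scaled to controls: 0 for no effect and ±100 for the full control effect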", "details": "Jurkat NFAT-bla M1, carbachol, beta-lactamase ratio, 5 h; at 7.69 µM (top of the series) unless noted", "in_short": "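Read-out: CCF4 FRET ratio (460 nm/530 nm) after 1 h RT dye loading, used for %activity and AC50 from titration series. Cells: Jurkat NFAT-β-lactamase/M1 line, treated with compound plus 1 uM carbachol for 5 h, 37 °C.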"}, "[4]": {"experiment": "Stat Signaling Pathway (AID 446);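 also: ME-180 cervical cancer cells given 40 pM IL-6 alongside compound; % is scaled to controls: 0 for no effect and ±100 for the full control effect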", "details": "ME-180 SIE beta-lactamase reporter, IL-6 stimulated, 5 h; at 7.69 µM (top of the series) unless noted", "in_short": "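Emission at 460 and 530 nm (excitation 405 nm) reports SIE-controlled beta-lactamase in ME-180 cells. Cells received compound with 40 pM IL-6 for 5 hrs at 37 C; data scaled between 300 pM IL-6 and 125 nM JAK-inhibitor controls.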"}, "[5]": {"target": "Glucocorticoid receptor (Homo sapiens) (UniProt P04150)", "sequence (P04150 whole entry, looked up, the tested form may be a part)": "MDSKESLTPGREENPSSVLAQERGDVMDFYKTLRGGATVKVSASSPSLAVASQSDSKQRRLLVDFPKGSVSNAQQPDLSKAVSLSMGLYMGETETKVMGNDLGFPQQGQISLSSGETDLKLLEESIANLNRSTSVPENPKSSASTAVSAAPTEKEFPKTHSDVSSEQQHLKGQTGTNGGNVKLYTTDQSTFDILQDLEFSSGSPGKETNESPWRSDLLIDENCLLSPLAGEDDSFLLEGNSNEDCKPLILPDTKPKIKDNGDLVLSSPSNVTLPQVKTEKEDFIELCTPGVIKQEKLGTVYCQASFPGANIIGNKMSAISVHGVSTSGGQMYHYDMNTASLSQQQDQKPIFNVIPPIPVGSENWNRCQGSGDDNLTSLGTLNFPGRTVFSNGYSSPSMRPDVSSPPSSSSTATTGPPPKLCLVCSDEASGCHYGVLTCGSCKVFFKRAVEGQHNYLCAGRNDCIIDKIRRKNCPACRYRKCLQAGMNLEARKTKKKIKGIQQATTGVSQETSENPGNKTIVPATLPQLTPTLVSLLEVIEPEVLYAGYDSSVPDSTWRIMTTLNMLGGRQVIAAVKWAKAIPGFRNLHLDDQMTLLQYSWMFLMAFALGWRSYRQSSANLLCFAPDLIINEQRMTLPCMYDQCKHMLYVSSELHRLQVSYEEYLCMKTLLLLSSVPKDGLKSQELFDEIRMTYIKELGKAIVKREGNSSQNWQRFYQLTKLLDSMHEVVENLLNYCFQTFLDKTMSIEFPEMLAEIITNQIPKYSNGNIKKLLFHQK", "experiment": "GR-GFP Redistribution (AID 450;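 active = compounds whose dose series gives a full or clear partial fitted curve of increased nuclear translocation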; also: potency is read from the fitted curve at half-maximal effect)", "details": "U2OS GR-GFP nuclear translocation, laser cytometry, 2 h"}, "[6]": {"target": "Glucocorticoid receptor (Homo sapiens) (UniProt P04150)", "experiment": "GR-EFC Redistribution (AID 451; calls by dose curve; also: potency is read from the fitted curve at half-maximal effect)", "details": "CHO-K1 GR-EFC translocation, beta-gal luminescence, 2 h", "in_short": "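Translocation of GR-ED fusion to nuclear EA restores b-gal, read by luminescence after 1 h room-temperature detection. Engineered CHO-K1 biosensor cells, 1,000/well, exposed 2 h at 37 C to titrations up to 46 uM final.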"}, "[7]": {"target": "3',5'-cyclic-AMP phosphodiesterase 4B (Homo sapiens) (UniProt Q07343)", "sequence (Q07343 whole entry, looked up)": "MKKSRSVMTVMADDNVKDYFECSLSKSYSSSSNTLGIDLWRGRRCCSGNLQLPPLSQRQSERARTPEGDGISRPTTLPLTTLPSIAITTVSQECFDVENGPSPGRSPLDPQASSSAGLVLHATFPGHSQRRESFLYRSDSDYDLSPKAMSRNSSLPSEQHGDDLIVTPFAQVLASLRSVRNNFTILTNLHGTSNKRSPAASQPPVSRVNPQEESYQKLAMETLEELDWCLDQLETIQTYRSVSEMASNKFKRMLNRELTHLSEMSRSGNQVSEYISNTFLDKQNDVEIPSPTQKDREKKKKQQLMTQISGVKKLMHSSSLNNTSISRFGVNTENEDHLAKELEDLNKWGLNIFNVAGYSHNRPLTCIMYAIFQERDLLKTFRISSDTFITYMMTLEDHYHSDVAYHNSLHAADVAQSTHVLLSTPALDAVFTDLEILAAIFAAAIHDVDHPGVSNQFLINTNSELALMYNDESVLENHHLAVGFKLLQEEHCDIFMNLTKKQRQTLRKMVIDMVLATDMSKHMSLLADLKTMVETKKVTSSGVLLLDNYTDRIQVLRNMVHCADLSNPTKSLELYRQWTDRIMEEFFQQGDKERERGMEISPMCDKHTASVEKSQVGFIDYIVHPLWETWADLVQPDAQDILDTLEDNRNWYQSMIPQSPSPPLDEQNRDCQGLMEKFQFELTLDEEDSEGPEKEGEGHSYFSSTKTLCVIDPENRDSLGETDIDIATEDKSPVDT", "experiment": "qHTS Assay for Inhibitors of PDE-IV (AID 607; active = well fitted activation curve with a large enough effect in the main read-out, with a control signal flat, not every such curve was filed as active; also: % of control where 0% means no effect)", "details": "HEK293 ACTOne CNG channel cells, membrane potential fluorescence; series mostly up to 22.9 µM", "in_short": "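The readout is membrane depolarisation from a cAMP-sensing CNG channel, detected with a potential dye at ex 535/em 590. Cells were HEK293-derived (endogenous PDE-IV) at 1000 cells/well, titrated up to 22.9 uM final.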"}, "[8]": {"target": "Cytochrome P450 2C19 (Homo sapiens) (UniProt P33261)", "sequence (P33261 whole entry, looked up)": "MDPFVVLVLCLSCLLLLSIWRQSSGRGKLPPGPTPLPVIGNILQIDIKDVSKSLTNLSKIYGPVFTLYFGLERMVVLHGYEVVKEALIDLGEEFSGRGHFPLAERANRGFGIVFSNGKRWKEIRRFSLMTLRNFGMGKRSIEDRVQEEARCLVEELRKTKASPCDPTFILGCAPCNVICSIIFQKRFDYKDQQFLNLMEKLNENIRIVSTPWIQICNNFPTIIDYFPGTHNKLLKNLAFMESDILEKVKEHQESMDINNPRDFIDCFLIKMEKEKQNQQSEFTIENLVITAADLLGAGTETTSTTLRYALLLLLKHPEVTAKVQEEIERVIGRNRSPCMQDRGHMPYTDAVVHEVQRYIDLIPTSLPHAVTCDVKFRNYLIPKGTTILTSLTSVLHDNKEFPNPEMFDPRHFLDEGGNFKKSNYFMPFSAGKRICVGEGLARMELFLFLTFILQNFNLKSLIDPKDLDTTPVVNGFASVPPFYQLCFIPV", "experiment": "qHTS Assay for Inhibitors and Substrates of Cytochrome P450 2C19 (AID 899; active = well fitted inhibition curve with a large enough effect; also: nearly all actives have a fitted effect of over 60% in size; also: potency is read from the fitted curve at half-maximal effect)", "details": "recombinant CYP2C19, luciferin-H EGE luminescence; series mostly up to 11.4 µM", "in_short": "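Reactions contain 5nM enzyme, 10uM Luciferin-H EGE (KM) and 50mM KPO4; compound preincubates 10 min at 37C, NADPH regeneration starts turnover for 60 min. Luminescence after detection reagent gives activity.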"}, "[9]": {"target": "Mitogen-activated protein kinase 10 (Mus musculus) (UniProt Q61831)", "experiment": "JNK3 AlphaScreen Assay (AID 530); also: % is scaled to controls: 0 for no effect and ±100 for the full control effect", "details": "JNK3 lysate, c-Jun phosphorylation; series mostly up to 11.4 µM", "in_short": "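Kinase buffer: 20 mM Tris-HCl pH 7.6, 10 mM MgCl2, 1 mM DTT, 0.1 mM Na3VO4, 0.01% Tween-20; ATP 10 uM. Substrate biotin-GST-cJun(1-79), enzyme from activated HepG2 lysates. Detection by Ser73 phospho-antibody AlphaScreen.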"}, "[10]": {"experiment": "qHTS Assay for Identification of Small Molecule Agonists for Hypoxia Response Element Signaling Pathway (AID 914; active = well fitted activation curve with a large enough effect in the signal ratio, with a control signal flat, not every such curve was filed as active; the % refers to the signal ratio; also: % of control where 0% means no effect)", "details": "ME-180 HRE-bla reporter, beta-lactamase ratio, CoCl2, 17 h; activation: stronger effect = higher value", "in_short": "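qHTS titration; ME-180 HRE-bla cells; EC50 CoCl2 co-treatment, 17 h at 37 degrees Celsius; CCF4 dye, ex 405nm, em 460nm and 530nm; %Activity from ratio; AC50.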"}, "[11]": {"target": "Cytochrome P450 2C9 (Homo sapiens) (UniProt P11712)", "sequence (P11712 whole entry, looked up)": "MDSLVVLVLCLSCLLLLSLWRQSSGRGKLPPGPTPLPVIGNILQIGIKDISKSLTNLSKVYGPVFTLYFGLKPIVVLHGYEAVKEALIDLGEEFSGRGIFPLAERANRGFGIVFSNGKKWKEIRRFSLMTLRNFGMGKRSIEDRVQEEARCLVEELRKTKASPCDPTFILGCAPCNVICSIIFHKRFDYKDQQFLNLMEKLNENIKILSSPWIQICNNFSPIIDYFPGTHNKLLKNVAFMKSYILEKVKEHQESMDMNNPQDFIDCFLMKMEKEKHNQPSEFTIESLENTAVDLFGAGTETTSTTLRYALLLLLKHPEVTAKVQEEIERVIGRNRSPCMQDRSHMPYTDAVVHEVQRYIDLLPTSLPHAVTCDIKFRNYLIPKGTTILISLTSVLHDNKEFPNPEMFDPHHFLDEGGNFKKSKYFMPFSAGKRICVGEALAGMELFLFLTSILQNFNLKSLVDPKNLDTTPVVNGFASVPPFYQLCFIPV", "experiment": "qHTS Assay for Inhibitors and Substrates of Cytochrome P450 2C9 (AID 883; active = well fitted inhibition curve with a large enough effect; also: % is scaled to controls: 0 for no effect and ±100 for the full control effect; nearly all actives have a fitted effect of over 60% in size)", "details": "recombinant CYP2C9, luciferin-H luminescence, 60 min; series mostly up to 11.4 µM", "in_short": "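Turnover of Luciferin-H (100uM, KM) by 10nM human CYP2C9 was measured over 60 min at 37C with NADPH regeneration; inhibitors and some substrates reduce luminescence. Data normalized to sulphaphenazole 57uM.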"}},
  "note": "Values without a mark were called inactive. Results filed as inconclusive are left out. Calls of active or inactive are those of the source. Unless noted, calls follow the shape of the dose curve; as a rule, active = well fitted curve in either direction with a large enough effect (not every such curve was filed as active); inconclusive = small, poorly fitted or top-dose-only effect, or another doubt; inactive = flat fitted curve, though single readings scatter.",
  "data": [
    {"compound": "CSc1nc2cc(S(=O)(=O)N3CCCCC3)ccc2s1", "values": [
      {"measurement": "Potency", "setting": "[1]", "value": "> 11.4", "unit": "µM"},
      {"measurement": "activity change, negative = inhibition", "setting": "[2]", "value": -19.7, "unit": "%"},
      {"measurement": "activity change, negative = inhibition", "setting": "[3]", "value": -0.492, "unit": "%"},
      {"measurement": "activity, negative = inhibition", "setting": "[4]", "value": -6.1, "unit": "%"},
      {"measurement": "Potency", "setting": "[5]", "value": "> 46", "unit": "µM"},
      {"measurement": "Potency", "setting": "[6]", "value": "> 9.22", "unit": "µM"},
      {"measurement": "Potency", "setting": "[7]", "value": "inactive"},
      {"measurement": "Potency", "setting": "[8]", "value": "1.26 µM (active)"}
    ]},
    {"compound": "O=C(O)CSc1ccc([N+](=O)[O-])cc1[N+](=O)[O-]", "values": [
      {"measurement": "Potency", "setting": "[1]", "value": "> 11.4", "unit": "µM"},
      {"measurement": "activity change, negative = inhibition", "setting": "[2]", "value": 10.9, "unit": "%"},
      {"measurement": "activity change, negative = inhibition", "setting": "[3]", "value": -3.03, "unit": "%"},
      {"measurement": "activity, negative = inhibition", "setting": "[4]", "value": 9.83, "unit": "%"},
      {"measurement": "Potency", "setting": "[5]", "value": "> 46", "unit": "µM"},
      {"measurement": "Potency", "setting": "[9]", "value": "inactive"},
      {"measurement": "Potency", "setting": "[7]", "value": "inactive"}
    ]},
    {"compound": "Cc1cc(=O)[nH]c(/N=C(\\N)Nc2ccc(Cl)cc2)n1", "values": [
      {"measurement": "Potency", "setting": "[1]", "value": "> 11.4", "unit": "µM"},
      {"measurement": "activity change, negative = inhibition", "setting": "[2]", "value": -8.26, "unit": "%"},
      {"measurement": "activity change, negative = inhibition", "setting": "[3]", "value": -9.44, "unit": "%"},
      {"measurement": "activity, negative = inhibition", "setting": "[4]", "value": -3.21, "unit": "%"},
      {"measurement": "Potency", "setting": "[5]", "value": "> 46", "unit": "µM"},
      {"measurement": "Potency", "setting": "[9]", "value": "inactive"}
    ]},
    {"compound": "CS(=O)(=O)c1ccc(/C=N\\NC(N)=S)cc1", "values": [
      {"measurement": "Potency", "setting": "[1]", "value": "> 11.4", "unit": "µM"},
      {"measurement": "activity change, negative = inhibition", "setting": "[2]", "value": 2.65, "unit": "%"},
      {"measurement": "activity change, negative = inhibition", "setting": "[3]", "value": 1.52, "unit": "%"},
      {"measurement": "activity, negative = inhibition", "setting": "[4]", "value": -2.81, "unit": "%"},
      {"measurement": "Potency", "setting": "[5]", "value": "> 46", "unit": "µM"},
      {"measurement": "Potency", "setting": "[6]", "value": "> 9.22", "unit": "µM"},
      {"measurement": "Potency", "setting": "[7]", "value": "inactive"}
    ]},
    {"compound": "CC(C)Cn1cnc2c(SCc3ccccn3)nc(N)nc21", "values": [
      {"measurement": "Potency", "setting": "[1]", "value": "> 11.4", "unit": "µM"},
      {"measurement": "activity change, negative = inhibition", "setting": "[2]", "value": -13.7, "unit": "%"},
      {"measurement": "activity change, negative = inhibition", "setting": "[3]", "value": 8.93, "unit": "%"},
      {"measurement": "activity, negative = inhibition", "setting": "[4]", "value": -1.91, "unit": "%"},
      {"measurement": "Potency", "setting": "[5]", "value": "> 46", "unit": "µM"},
      {"measurement": "Potency", "setting": "[6]", "value": "> 9.22", "unit": "µM"},
      {"measurement": "Potency", "setting": "[7]", "value": "inactive"},
      {"measurement": "activation", "setting": "[10]", "value": 13.1, "unit": "%"}
    ]},
    {"compound": "N#Cc1c(NC(=O)CCC(=O)O)ccc2ccccc12", "values": [
      {"measurement": "Potency", "setting": "[1]", "value": "> 11.4", "unit": "µM"},
      {"measurement": "activity change, negative = inhibition", "setting": "[2]", "value": -3.75, "unit": "%"},
      {"measurement": "activity change, negative = inhibition", "setting": "[3]", "value": 18.9, "unit": "%"},
      {"measurement": "activity, negative = inhibition", "setting": "[4]", "value": 4.61, "unit": "%"},
      {"measurement": "Potency", "setting": "[5]", "value": "> 46", "unit": "µM"},
      {"measurement": "Potency", "setting": "[6]", "value": "> 9.22", "unit": "µM"},
      {"measurement": "Potency", "setting": "[9]", "value": "inactive"},
      {"measurement": "Potency", "setting": "[8]", "value": "inactive"},
      {"measurement": "activation", "setting": "[10]", "value": 3.84, "unit": "%"}
    ]},
    {"compound": "C[C@@H](CCC(=O)O)C(=O)O", "values": [
      {"measurement": "Potency", "setting": "[1]", "value": "> 11.4", "unit": "µM"},
      {"measurement": "activity change, negative = inhibition", "setting": "[2]", "value": 3.57, "unit": "%"},
      {"measurement": "activity change, negative = inhibition", "setting": "[3]", "value": 5.4, "unit": "%"},
      {"measurement": "activity, negative = inhibition", "setting": "[4]", "value": 0.834, "unit": "%"},
      {"measurement": "Potency", "setting": "[5]", "value": "> 46", "unit": "µM"},
      {"measurement": "Potency", "setting": "[9]", "value": "inactive"},
      {"measurement": "Potency", "setting": "[7]", "value": "inactive"}
    ]},
    {"compound": "CC(C)(CCc1nc2ccccc2[nH]1)C(=O)O", "values": [
      {"measurement": "Potency", "setting": "[1]", "value": "> 11.4", "unit": "µM"},
      {"measurement": "activity change, negative = inhibition", "setting": "[2]", "value": -7.34, "unit": "%"},
      {"measurement": "activity change, negative = inhibition", "setting": "[3]", "value": 6.77, "unit": "%"},
      {"measurement": "activity, negative = inhibition", "setting": "[4]", "value": 1.19, "unit": "%"},
      {"measurement": "Potency", "setting": "[5]", "value": "> 46", "unit": "µM"},
      {"measurement": "Potency", "setting": "[6]", "value": "> 9.22", "unit": "µM"},
      {"measurement": "Potency", "setting": "[7]", "value": "inactive"},
      {"measurement": "Potency", "setting": "[11]", "value": "inactive"}
    ]}
  ]
}
